According to article PMC6451091, “NextPBM: a platform to study cell-specific transcription factor binding and cooperativity”:
In all, about 3,700 sequences were measured (“z-score”: median about 4, highest 2% from about 8.4 on). This is one part of a sample in which the highest values are shown more often than they occur.

Legend:
PU.1 (IVT) [1] = biological target: PU.1 (IVT) (UniProt P17947 1-270); assay: protein-binding microarray (PBM); 20 mM HEPES pH 7.9, 100 mM NaCl, 1 mM DTT, 0.2 mg/mL BSA, 0.02% Triton X-100, 2% milk, 0.4 mg/mL salmon testes DNA; 1 h; temperature not stated; high values mean tight binding; settings: dsDNA, one strand shown
Outline: (§1)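 Full-length untagged PU.1 was made by coupled human in vitro transcription/translation. It was bound for 1 h to custom double-stranded DNA microarrays carrying 20-bp genomic sites and single-nucleotide variants, 10 probes per site (5 per orientation). The binding buffer was HEPES pH 7.9 with 100 mM NaCl, 2% milk and salmon testes DNA. Bound protein was detected with anti-PU.1 and then a fluorescent secondary antibody. Binding is a z-score from scanned fluorescence after linear-regression normalisation.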

PU.1 (IVT) [2] = biological target: PU.1 (IVT) (UniProt P17947 1-270); assay: as above; settings: dsDNA, one strand shown; remark: listed apart in the source
Outline: as §1

| Sequence | binding signal (PU.1 (IVT) [1]) | binding signal (PU.1 (IVT) [2]) |
| --- | --- | --- |
| GCCTAGCACCGAAAGGGGAAGTGCTAAAAGTGCTAGGTCTTGATTCGCTTGACGCTGCTG | 6.97 z-score | – |
| GCCTAGCACGAAAAGGGGAAGTGCTGGGGGTGCTAGGTCTTGATTCGCTTGACGCTGCTG | 7.77 z-score | – |
| GCCTAGCACGAAAGGAGGAAGTGGAGGGTGTGCTAGGTCTTGATTCGCTTGACGCTGCTG | – | 5.92 z-score |
| GCCTAGCACGAAAAGCGGAAGTGGTGTGGGTGCTAGGTCTTGATTCGCTTGACGCTGCTG | 8.61 z-score | – |
| GCCTAGCACCAAAAAGGGAAGTGGAAGCTGTGCTAGGTCTTGATTCGCTTGACGCTGCTG | – | 6.2 z-score |
| GCCTAGCACCAAAAGCGGAAGTGGTGCCTGTGCTAGGTCTTGATTCGCTTGACGCTGCTG | 8.56 z-score | – |
| GCCTAGCACCAAAAAAGGAAGTGGCTGTGGTGCTAGGTCTTGATTCGCTTGACGCTGCTG | 5.51 z-score | – |
| GCCTAGCACAAAAAAAGGAAAGGAAAGTAGTGCTAGGTCTTGATTCGCTTGACGCTGCTG | 1.27 z-score | – |
| GCCTAGCACAAAATGAGGAAGTGACTTTGGTGCTAGGTCTTGATTCGCTTGACGCTGCTG | 8.87 z-score | – |
| GCCTAGCACAAAATGAGGAAGTGCTTCTAGTGCTAGGTCTTGATTCGCTTGACGCTGCTG | 8.37 z-score | – |
| GCCTAGCACAAAATGAGGAACTGCTGTCTGTGCTAGGTCTTGATTCGCTTGACGCTGCTG | 6.9 z-score | – |
| GCCTAGCACAAAATGAGGAAGTGAGCTAAGTGCTAGGTCTTGATTCGCTTGACGCTGCTG | 7.94 z-score | – |
| GCCTAGCACAAAATGAGGAAGTTGGATGGGTGCTAGGTCTTGATTCGCTTGACGCTGCTG | 8.35 z-score | – |
| GCCTAGCACAAAAGGAGGAAGTTGGTTGGGTGCTAGGTCTTGATTCGCTTGACGCTGCTG | 7.62 z-score | – |
| GCCTAGCACAAAATGAGGAAGTGAACAAAGTGCTAGGTCTTGATTCGCTTGACGCTGCTG | 8.02 z-score | – |
| GCCTAGCACAAAATGAGGAAGTACCCTCTGTGCTAGGTCTTGATTCGCTTGACGCTGCTG | 8.28 z-score | – |
| GCCTAGCACAAAATGAGGAAGTGCATTGAGTGCTAGGTCTTGATTCGCTTGACGCTGCTG | 8.07 z-score | – |
| GCCTAGCACAAAATGAGGAAGTGTGATTAGTGCTAGGTCTTGATTCGCTTGACGCTGCTG | 7.8 z-score | – |
| GCCTAGCACAAAATGAGGAAGTAATTCCTGTGCTAGGTCTTGATTCGCTTGACGCTGCTG | 8.66 z-score | – |
| GCCTAGCACAAATAGAGGAAGTGGAATGGGTGCTAGGTCTTGATTCGCTTGACGCTGCTG | 7.2 z-score | – |
| GCCTAGCACACAATGAGGAAGTGCTGGCCGTGCTAGGTCTTGATTCGCTTGACGCTGCTG | – | 6.19 z-score |
| GCCTAGCACTAAAGGAGGAATTGAAACCAGTGCTAGGTCTTGATTCGCTTGACGCTGCTG | 1.22 z-score | – |
| GCCTAGCACGCCAGGAGGAAGTGGAAATGGTGCTAGGTCTTGATTCGCTTGACGCTGCTG | 4.22 z-score | – |

| Sequence | binding signal (PU.1 (IVT) [1]) | binding signal (PU.1 (IVT) [2]) |
| --- | --- | --- |
| GCCTAGCACGACAAGAGGAAGTGCAAGATGTGCTAGGTCTTGATTCGCTTGACGCTGCTG | 4.87 z-score | – |
| GCCTAGCACATATGGAGGAAGTGGAACCCGTGCTAGGTCTTGATTCGCTTGACGCTGCTG | 3.92 z-score | – |
| GCCTAGCACCTGCCAGGGAAGTGTAAGCAGTGCTAGGTCTTGATTCGCTTGACGCTGCTG | – | 0.66 z-score |
| GCCTAGCACAAAAAGAAGAAGTGGGGCTTGTGCTAGGTCTTGATTCGCTTGACGCTGCTG | – | 4.26 z-score |
| GCCTAGCACTGAAAGGGGAAGTCTTTTTAGTGCTAGGTCTTGATTCGCTTGACGCTGCTG | 6.55 z-score | – |
| GCCTAGCACAAAATGAGGAAGTGCTGGCAGTGCTAGGTCTTGATTCGCTTGACGCTGCTG | 8.14 z-score | – |
| GCCTAGCACAAAATGAGGAAGTGGCTTTGGTGCTAGGTCTTGATTCGCTTGACGCTGCTG | 8.37 z-score | – |
| GCCTAGCACAAAATGAGGAAGTGGAAGGGGTGCTAGGTCTTGATTCGCTTGACGCTGCTG | 8.15 z-score | – |
| GCCTAGCACTAAATGAGGAAGTGTGCTGTGTGCTAGGTCTTGATTCGCTTGACGCTGCTG | 7.74 z-score | – |
| GCCTAGCACAAAAAGAGGAAGTCTGGTGTGTGCTAGGTCTTGATTCGCTTGACGCTGCTG | 8.02 z-score | – |
| GCCTAGCACAAAAAGAGGAAGTGATGACCGTGCTAGGTCTTGATTCGCTTGACGCTGCTG | 8.84 z-score | – |
| GCCTAGCACAAAAAAAGGAAGTGGACCGTGTGCTAGGTCTTGATTCGCTTGACGCTGCTG | – | 6.55 z-score |
| GCCTAGCACGAAAAGAGGAAGTGAGATGTGTGCTAGGTCTTGATTCGCTTGACGCTGCTG | 8.73 z-score | – |
| GCCTAGCACGAAAAGAGGAAGTGTGAGACGTGCTAGGTCTTGATTCGCTTGACGCTGCTG | 7.97 z-score | – |
| GCCTAGCACAAAAAGAGGAAGTGATGAGTGTGCTAGGTCTTGATTCGCTTGACGCTGCTG | 8.92 z-score | – |
| GCCTAGCACGAAAAGAGGAAGTGTGAGATGTGCTAGGTCTTGATTCGCTTGACGCTGCTG | 8.2 z-score | – |
| GCCTAGCACAAAGAGAGGAAGTACAGTTTGTGCTAGGTCTTGATTCGCTTGACGCTGCTG | 5.35 z-score | – |
| GCCTAGCACAAAAAAAGGAAGTGATAGCCGTGCTAGGTCTTGATTCGCTTGACGCTGCTG | – | 6.5 z-score |
| GCCTAGCACAAGAAGAGGAAGTGAGTGCTGTGCTAGGTCTTGATTCGCTTGACGCTGCTG | 7.09 z-score | – |
| GCCTAGCACAAAAAGAGGAAGTCAGTTTGGTGCTAGGTCTTGATTCGCTTGACGCTGCTG | 8.4 z-score | – |
| GCCTAGCACAAGATGAGGAAGTGAGTGTAGTGCTAGGTCTTGATTCGCTTGACGCTGCTG | – | 6.13 z-score |
| GCCTAGCACTTAATGAGGAAGTGCTGTCAGTGCTAGGTCTTGATTCGCTTGACGCTGCTG | 6.5 z-score | – |
